# According to article PMC11062922 (Nature Chemical Biology, 2023):
# What was measured:
# Design in all cases: species or system human, MV4-11 + K-562 + COLO205 + SK-N-BE2 + OVCAR-8
# RPS6KB1 = conditions: read-out: apparent Kd; compound concentrations: 100 nM and 1000 nM (sheet 'Samples'), CATDS: 7.08215510279748E-2; n = 1
# NEK2 = conditions: read-out: apparent Kd; compound concentrations:100 nM and 1000 nM (sheet 'Samples'); n = 1
# PKMYT1 = conditions: read-out: apparent Kd; compound concentrations:100 nM and 1000 nM (sheet 'Samples'); n = 1
# NEK3 = conditions: read-out: apparent Kd; compound concentrations: 100 nM and 1000 nM (sheet 'Samples'), CATDS: 2.1900299581920201E-2; n = 1
# PIK3C2B = conditions: read-out: apparent Kd; compound concentrations: 100 nM and 1000 nM (sheet 'Samples'), CATDS: 3.01337612448444E-2; n = 1
# FES = conditions: read-out: apparent Kd; compound concentrations: 100 nM and 1000 nM (sheet 'Samples'), CATDS: 3.8230279183827799E-2; n = 1
# MAPK3 = conditions: read-out: apparent Kd; compound concentrations:100 nM and 1000 nM (sheet 'Samples'); n = 1
# NEK9 = conditions: read-out: apparent Kd; compound concentrations: 100 nM and 1000 nM (sheet 'Samples'), CATDS: 2.1458730065113701E-2; n = 1
# AGK = conditions: read-out: apparent Kd; compound concentrations:100 nM and 1000 nM (sheet 'Samples'); n = 1
# CLK3 = conditions: read-out: apparent Kd; compound concentrations: 100 nM and 1000 nM (sheet 'Samples'), CATDS: 1.8485003347971998E-2; n = 1
# NTRK1 = conditions: read-out: apparent Kd; compound concentrations: 100 nM and 1000 nM (sheet 'Samples'), CATDS: 1.31353956305182E-2; n = 1
# RPS6KA1 = conditions: read-out: apparent Kd; compound concentrations: 100 nM and 1000 nM (sheet 'Samples'), CATDS: 1.0541415060752299E-2; n = 1
# MAP2K3 = conditions: read-out: apparent Kd; compound concentrations:100 nM and 1000 nM (sheet 'Samples'); n = 1
# PIK3CB = conditions: read-out: apparent Kd; compound concentrations:100 nM and 1000 nM (sheet 'Samples'); n = 1
# SLC25A5 = conditions: read-out: apparent Kd; compound concentrations:100 nM and 1000 nM (sheet 'Samples'); n = 1
# PI4KB = conditions: read-out: apparent Kd; compound concentrations: 100 nM and 1000 nM (sheet 'Samples'), CATDS: 0.18067625739165599; n = 1
# CDC42BPG = conditions: read-out: apparent Kd; compound concentrations: 100 nM and 1000 nM (sheet 'Samples'), CATDS: 6.5617212110221396E-2; n = 1
# GRAMD1A = conditions: read-out: apparent Kd; compound concentrations: 100 nM and 1000 nM (sheet 'Samples'), CATDS: 4.7101579015389999E-2; n = 1
# AGPS = conditions: read-out: apparent Kd; compound concentrations:100 nM and 1000 nM (sheet 'Samples'); n = 1
# CAMK2G = conditions: read-out: apparent Kd; compound concentrations:100 nM and 1000 nM (sheet 'Samples'); n = 1
compound,measurement,setting,value
O=C1N=C(NCCc2ccccc2F)S/C1=C\c1ccc2ncccc2c1 [RO4498483-000],potency estimated from few doses,RPS6KB1,1720 nM
CCN(CC)CCOc1ccc(Nc2ncc3cc(-c4c(Cl)cccc4Cl)c(=O)n(C)c3n2)cc1 [SB-601273],potency estimated from few doses,NEK2,1780 nM
same,potency estimated from few doses,PKMYT1,1030 nM
O=S(=O)(CCOCc1ccc(-c2ccc3ncnc(Nc4ccc(OCc5cccc(F)c5)c(Cl)c4)c3c2)o1)c1ccccc1 [GW615311X],potency estimated from few doses,NEK3,2460 nM
same,potency estimated from few doses,PIK3C2B,1160 nM
CN1CCN(Cc2ccc(NC(=O)Nc3ccc(N(C)c4ccnc(Nc5ccc(CS(C)(=O)=O)cc5)n4)cc3)cc2)CC1.Cl [GW827654A],potency estimated from few doses,FES,1230 nM
N#Cc1cccc(Nc2nccc(-c3cnn4ncccc34)n2)c1 [GW778894X],potency estimated from few doses,MAPK3,975 nM
CC(C)c1nc(-c2cccc(NS(=O)(=O)c3c(F)cccc3F)c2F)c(-c2ccnc(Nc3ccc(N4CCOCC4)nc3)n2)s1 [GSK2008607A],potency estimated from few doses,NEK9,1100 nM
Fc1ccc(-c2c(-c3ccncc3)[nH]c3nccnc23)cc1 [RO1155697-000],potency estimated from few doses,AGK,1640 nM
CNC(=O)c1ccccc1Nc1nc(Nc2cccc(CS(C)(=O)=O)c2)ncc1C.O=CO [GSK1520489A],potency estimated from few doses,CLK3,167 nM
same,potency estimated from few doses,NTRK1,438 nM
same,potency estimated from few doses,RPS6KA1,1010 nM
Nc1nc(N)c2nc(-c3ccccc3)[nH]c2n1 [SKF-12778],potency estimated from few doses,MAP2K3,2020 nM
same,potency estimated from few doses,PIK3CB,790 nM
same,potency estimated from few doses,SLC25A5,1960 nM
CS(=O)(=O)c1ccc(-c2cnc(N)c(C(=O)Nc3ccccc3)n2)cc1 [VE-821],potency estimated from few doses,PI4KB,812 nM
COc1ccc(-c2nn3ncccc3c2-c2ccnc(Nc3ccc4c(c3)OCCO4)n2)cc1 [GW827106X],potency estimated from few doses,CDC42BPG,834 nM
same,potency estimated from few doses,GRAMD1A,1730 nM
COc1ccc(COc2ccc(Cc3cnc(N)nc3N)cc2OC)cc1 [GW632580X],potency estimated from few doses,AGPS,1650 nM
Cl.Oc1ccc2ncnc(Nc3ccc(OCc4ccccc4)cc3)c2c1 [GI262866A],potency estimated from few doses,CAMK2G,385 nM
